# TRPML1 ag – activates the human TRPML1 channel. TRPML1-expressing cells, Ca2+ dye fluorescence, FDSS. activation, % (test concentration not listed). AID 624414. Q9GZU1. 0.12% of 410,000 active; in the data active = activation above about 50%; inconclusive = mostly about 30% to 49%; note: 0% is about no effect
#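 Cells: TRPML1-DL, 1X Tet inducer, ~16 h at 37 degrees C/5% CO2. Dye: ABD Ca8 no-wash + quencher, 45-90 min RT. Read: 10 s baseline, compound add, 110 s agonist phase; 54-4 EC80 (4uM final), 110 s antagonist phase.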
# DRD3 agonist – agonists of human D3 dopamine receptor. max activation, %. P35462. AID 652048. 0.58% of 410,000 active. D3R DiscoveRx beta-arrestin cells, luminescence, 90 min; in the data active = max activation above about 30%; note: 0% is about no effect
# Target sequence (P35462 whole entry, looked up): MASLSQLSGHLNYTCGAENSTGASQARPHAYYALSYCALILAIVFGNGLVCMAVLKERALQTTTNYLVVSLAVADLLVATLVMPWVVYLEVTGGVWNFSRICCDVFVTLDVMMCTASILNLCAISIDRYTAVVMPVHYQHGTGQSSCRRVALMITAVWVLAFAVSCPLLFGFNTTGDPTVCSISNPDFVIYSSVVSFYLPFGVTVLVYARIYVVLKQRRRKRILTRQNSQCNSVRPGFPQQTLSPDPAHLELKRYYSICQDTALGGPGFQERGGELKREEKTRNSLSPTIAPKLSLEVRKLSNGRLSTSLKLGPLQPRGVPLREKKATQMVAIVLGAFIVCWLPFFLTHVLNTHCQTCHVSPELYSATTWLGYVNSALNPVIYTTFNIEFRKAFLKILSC
#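 Agonist mode: compounds and dopamine controls were applied to plated cells for 90 min at 37 degrees C after an overnight attachment at 1500 cells/well. Luminescent read-out followed 30 - 60 minutes at room temperature with DiscoveRx detection reagent.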
# TRPML1 blocker – human mucolipin-1 channel inhibition; Q9GZU1; TRPML1-inducible cells, Ca2+ dye fluorescence, FDSS; stronger effect = lower value; inhibition of EC80 agonist-evoked calcium signal; activity change, negative = inhibition, % (no concentration beside the values); 0.02% of 390,000 active; in the data active = activity change below about -50%; inconclusive = between about -30% and that limit;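 note: stimulus is agonist 54-4 at its EC80 concentration; % is set by controls: 0 for no effect and ±100 for the full control effect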
#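 Calcium fluorescence in TRPML1-DL cells induced overnight with Tet: a 110 s read after compound pin addition, then a 110 s antagonist read after challenge with 54-4 at 4 uM final (EC80).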
# DRD3 antagonist – D3 dopamine receptor (human) antagonism. D3R cells, DiscoveRx beta-arrestin luminescence, antagonist mode; stronger effect = lower value. max response, negative = inhibition, %. 2.5% of 360,000 active. AID 652054; in the data active = max response below about -50%; inconclusive = no clear call, values can overlap the other calls; note: % is set by controls: 0 for no effect and ±100 for the full control effect
#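 Cells expressing the human receptor were seeded at 1500 cells/well, incubated overnight at 37 degrees C in 5% CO2, then exposed to library compounds with dopamine controls for 90 minutes at 37 degrees C before luminescent detection.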
# * = called active by the depositor; ? = inconclusive; · = not tested or not shown. Compounds with a hit are over-represented: about 2.9% of the library has one in this group of screens.
SMILES,TRPML1 ag,DRD3 agonist,TRPML1 blocker,DRD3 antagonist
O=C1C(Cl)=C(N2CCN(c3ccccc3[N+](=O)[O-])CC2)C(=O)c2ccccc21,-0.4,-16.0,0.5,-60.3*
CCCCNC(=S)N/N=C1\C(=O)c2cccc3cccc1c23,-0.8,-4.8,0.3,22.3
COc1cc([N+](=O)[O-])cc(/C=N/NC(=O)CSc2ccccn2)c1O,1.2,-16.3,23.8,-51.8*
COCc1cc(C)nc(SCC[N+](C)(C)CC(=O)c2ccccc2)c1C#N,-0.8,-10.9,6.9,-54.6*
Cc1cnc2ccc(I)cc2c1/C=C/c1ccc(N(C)C)cc1,3.3,·,·,·
Clc1ccc(/C=C/c2ccncc2)cc1Cl,-0.6,·,·,·
COc1cccc(-c2csc(N3CCN(C(=O)Nc4ccc(Cl)cc4)CC3)n2)c1,1.6,1.1,6.2,34.8
O=C1NC[C@@H](CCCCN2C[C@H](Cc3ccc(O)cc3)N(CCC3CCCCC3)C(=O)C2=O)N(CC2CCCCC2)C1=O,-0.4,-16.4,·,-62.9*
COC(=O)CSc1nc(N2CCOCC2)c2c(c1C#N)CC(C)(C)N(C)C2,-1.2,3.1,16.1,-53.2*
CCc1nnc(N/N=C/c2ccccc2Cl)n1N,0.3,-13.6,-6.6,-63.2*
COc1ccc(CCNC(=O)C(=O)NCC2CCCN2S(=O)(=O)c2ccc(OC)cc2)cc1 (stereo not given),1.1,34.5*,14.8,28.4
COc1ccccc1N1CCN(CCCN2C(=O)C3CCCN3C2=O)CC1 (stereo not given),2.0,-12.7,-28.2,-82.9*
COc1cccc(Nc2nc3ccccc3nc2NS(=O)(=O)c2ccc(NC(C)=O)cc2)c1,0.4,-7.3,-3.8,-27.5
CCC(=O)N1CCc2cc(S(=O)(=O)NC(C(=O)NCc3ccc(F)cc3)C(C)C)ccc21 (stereo not given),-0.9,-2.2,-1.2,-16.1
CCN(C(=O)Cn1c(=O)n(-c2ccccc2)c(=O)c2ccc(C(=O)NCc3ccc4c(c3)OCO4)cc21)c1cccc(C)c1,1.1,2.8,15.1,·
c1ccc(-c2nc(-c3ccncc3)no2)cc1,-1.3,1.9,8.2,-8.8
Cc1nc(C#N)c(N/N=C/c2c(F)cccc2Cl)o1,-0.1,-2.4,26.0,-64.3*
N#CN=c1snc(-c2ccccc2)n1-c1ccc(Cl)cc1,0.1,·,·,·
CC(O)CNCCCOc1ccc(Cl)cc1C(C)(C)C (stereo not given),0.5,-14.2,0.9,-52.7*
O=C(Nc1cccc2cccnc12)c1csc([C@@H]2O[C@H](CO)[C@H](O)[C@H](O)[C@H]2O)n1,-0.6,-21.2,·,-116.9*
COc1ccc2nc(Nc3nc(CSc4ccc(C)cc4)cc(=O)[nH]3)nc(C)c2c1,0.3,4.7,-4.0,3.2
CN1CCC(OC(=O)COc2ccc(C(C)(C)C)cc2)CC1,0.8,-58.3,-4.4,-55.7*
O=C1CCCCC(=O)[C@H](O)C[C@H](COCc2ccccc2)O1,-0.2,90.9*,·,0.0
COc1ccc(CCN2C(=O)CSC2=Nc2ccc(C(C)C)cc2)cc1OC,3.2,43.4*,1.9,45.9
COCCCNC(=O)COc1ccc(Br)cc1Cl,-0.8,-2.2,35.8,-3.8
SMILES,TRPML1 ag,DRD3 agonist,TRPML1 blocker,DRD3 antagonist
CN(CC(=O)O)c1ccc(/C=C/c2ccnc3ccccc23)cc1,15.6,·,·,·
COc1ccc(OCCN2CCC(C(=O)NC(c3ccc(Cl)cc3)c3ncccc3C)CC2)cc1 (stereo not given),-0.5,-18.6,·,-72.7*
C[C@@H](NCCCn1cnc2c(OCc3ccccc3)ncnc21)c1cccc2ccccc12,-0.1,-46.7,-11.0,?
O=C(CCN1CCc2ccccc2C1)Nc1ccc(F)cc1,-0.3,-3.8,-13.5,-66.2*
CCCCC/C=C\C/C=C\CCCCCCCC(=O)NC(C)c1ccccc1 (stereo not given),·,-0.2,·,·
Cc1ccc2nc(NC(=O)CSc3nccn3Cc3ccc(Cl)cc3)sc2c1,1.2,4.4,39.3,·
CCCN1CNc2c(c(=O)[nH]c(=S)n2CCc2ccc(Cl)cc2Cl)C1,-0.5,·,·,·
COc1ccccc1-c1cc(C(=O)NCc2ccccc2)no1,-0.2,-27.5,-5.8,-51.7*
Cn1nc(-c2ccccc2F)c2cc(C(=O)N3CCN(c4ccccc4F)CC3)sc21,-0.1,50.7*,0.6,·
Oc1ccc(C=NNc2ccccn2)c(O)c1,1.5,1.2,5.6,-61.4*
CC(C)CN(C)c1ccc(/C=C2\C=Cc3ccccc32)cc1,-0.7,·,·,·
CCCCCCCCCC[N+](C)(C)CC/C=C1/c2ccccc2Sc2ccc(Cl)cc21,1.3,-2.1,-3.4,-113.2*
Oc1cccc(C=NNc2ccccn2)c1,-0.4,-2.6,20.0,-0.7
Cc1ccc2oc(/N=C(\N)NC(=O)C(C)(C)C)nc2c1,2.2,-13.6,3.0,-52.2*
C=CCN1C[C@H](C(=O)N(CCCN(C)C)C(=O)NCC)C[C@@H]2c3cccc4[nH]cc(c34)C[C@H]21,·,67.1*,·,·
O=C1C2CCCN2C(=O)N1CCCCN1CCN(c2ccccc2)CC1 (stereo not given),0.3,29.6,39.8,-23.5
CCn1ccnc1CNCc1ccc(OCC(O)CN(C)Cc2ccccc2)cc1 (stereo not given),0.9,-6.0,12.4,-59.2*
COC1(OC)N=C(N)C2(C#N)C(c3cccc(Oc4ccccc4)c3)C12C#N (stereo not given),-0.1,2.7,-2.8,-50.1*
O=C(/C=C/c1ccc(N2CCC(c3ccccc3)=N2)cc1)c1ccccc1,87.2*,-4.3,-3.3,-21.7
CCCCNCCS(=O)(=O)NCc1ccccc1OC,-0.7,-18.5,14.7,?
Nc1cc(=O)[nH]c2c1CCC2,0.8,·,·,·
CSc1nc2sc3c(c2c(=O)n1-c1ccc(F)c(Cl)c1)CCN(C(C)=O)C3,0.0,2.5,1.7,·
O=C1c2ccccc2C(=O)N1CCCCc1cn(C[C@H]2CC[C@@H]([C@@H]3CC[C@H](Cn4cc(CCCCN5C(=O)c6ccccc6C5=O)nn4)O3)O2)nn1,-0.1,51.0*,23.3,66.2
O=C(C(=Cc1ccccc1)CN1CCCCC1)c1ccccc1,0.5,-23.1,6.7,-91.4*
COc1ccc(Nc2cc(C)c3cc(NC(=O)c4cc(OC)cc(OC)c4)ccc3n2)cc1,-0.6,7.6,-9.0,·
SMILES,TRPML1 ag,DRD3 agonist,TRPML1 blocker,DRD3 antagonist
CC(C)(C)c1nnc(N/N=C/c2ccccc2O)n(N)c1=O,1.0,33.5*,4.7,78.4
CSc1nc(N2CCN(Cc3ccc4c(c3)OCO4)CC2)c2ccccc2n1,4.9,-2.3,11.8,-64.3*
Cc1c(C(=O)N2CCCCCC2)c(S(=O)(=O)N(Cc2ccccc2)C(C)(C)C)c(C)n1C,8.8,5.0,6.9,·
COCCNCCCCOc1ccc(C)cc1[N+](=O)[O-],-0.2,-25.1,0.0,0.0
Cc1ccccc1OCC(=O)N(Cc1ccc(C(C)C)cc1)C1CCS(=O)(=O)C1 (stereo not given),1.9,6.1,12.7,·
Cc1ccccc1NC(=O)c1ccc(CN2CCc3ccccc3C2)cc1,2.2,-17.1,9.6,-76.5*
